HT1080 IDH1KD tx – toxicity to HT-1080 IDH1 knockdown cells (counter line) | Potency, µM (series often up to 46.1 µM), usual class: cytotoxic | actives 2% (n = 360,000) | HT-1080 IDH1 knockdown viability, ATP luminescence, 48 h
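% activity derives from luminescence (CellTiter-Glo), normalised to DMSO and no-cell wells. HT-1080-IDH1KD cells, 750/well, had 48 h compound exposure at 37 °C.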
HT1080-NT tox – kills 2HG-producing HT-1080-NT fibrosarcoma cells; HT-1080-NT fibrosarcoma viability, CellTiter-Glo ATP luminescence, 48 h; Potency, µM (series often up to 46.1 µM), most hits filed as cytotoxic; actives 1.6% (n = 360,000); AID 686970;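 note: NT is the 2HG producing partner of a matched IDH1 knockdown line; nearly all actives have a fitted effect of over 55% in size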
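Luminescent CellTiter-Glo readout after 48 hours of compound exposure at 37 degrees C defined viability of HT-1080-NT cells. Activity was normalized to DMSO wells and cell-free media wells; concentration-response curves were fitted and assigned curve classes.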
IL-1B inflam inh – blocks inflammasome-driven IL-1 beta release; THP-1 LPS/ATP IL-1B secretion, AlphaLISA, 16 h; stronger effect = lower value; AID 743279; activity change, % at 57.5 µM; actives 4.7% (n = 360,000); in the data active = activity change below about -50%; inconclusive = mostly about -30% to -49%
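THP-1 cells pretreated 1 hr with compounds (up to 57.5 uM final), then stimulated with LPS (250 ng/mL final) plus ATP (1.25 mM final); secreted IL-1B measured by AlphaLISA after 16 hr, decreased signal indicating inhibition.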
DT40 TDP1 no CPT – qHTS for Inhibitors of human tyrosyl-DNA phosphodiesterase 1 (TDP1): qHTS in cells in absence of CPT; DT40 Tdp1-/- hTDP1 cells, no CPT, ATP luminescence, 48 h; Potency, µM (doses to about 46.2 µM), usual class: inhibitors; actives 15% (n = 420,000); AID 686978, 2013; note: nearly all actives have a fitted effect of over 55% in size
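Stably hTDP1-transfected Tdp1-null chicken DT40 cells were treated with library compounds minus camptothecin and grown for at least 48 hr at 37 °C, after which cellular ATP was quantified by luminescence.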
DT40 TDP1 CPT – growth inhibition of DT40 Tdp1-/-;hTDP1 cells with camptothecin (screen for TDP1 inhibitors). chicken DT40 Tdp1-/-;hTDP1 cells + 20 nM CPT, ATP luminescence, 48 h. actives 12% (n = 420,000). Potency, µM (doses to about 46.2 µM), usual class: inhibitors. AID 686979; note: nearly all actives have a fitted effect of over 55% in size
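Cell growth measured by CellTiter-Glo luminescence after a minimum 48 h, 37 C compound exposure with 20 nM CPT in Tdp1-knockout DT40 cells stably expressing hTDP1, seeded 400/well; qHTS titration format.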
Hits are given with their value; - = inactive; ? = inconclusive; . = no result shown. Sampled rows, rich in hits. Any-hit rate of the full collection: about 19%. Unless noted, calls come from the whole dose curve; as a rule, active = well fitted curve in the direction sought with a large enough effect; inconclusive = small, poorly fitted or top-dose-only effect, or another doubt; inactive = no such curve, though single readings can be large; an effect the other way counts as inactive or inconclusive.

SMILES	HT1080 IDH1KD tx	HT1080-NT tox	IL-1B inflam inh	DT40 TDP1 no CPT	DT40 TDP1 CPT
O=C(CCCN1C(=O)/C(=C\c2ccccc2)SC1=S)Nc1ccc(O)cc1	14.6µM	23.1µM	-104.9	14.6µM	?
COc1ccccc1/C=C/c1ccnc2ccccc12	.	.	.	14µM	?
N#CC1(NC(=O)CSc2nnc(-c3ccccc3F)o2)CCCCC1	-	-	?	-	-
Cc1ccccc1-c1nc(CS(=O)CC(=O)NCCc2ccc(Cl)cc2)c(C)o1 (stereo not drawn)	-	-	-	?	16.4µM
Cc1cc(OCC(=O)Nc2ccncc2)ccc1Cl	-	-	-	?	?
COc1ccc(NS(=O)(=O)c2cccc(C(=O)NCC(c3ccc(OC)cc3)N3CCCCC3)c2)cc1 (stereo not drawn)	-	-	-	-	?
COC(=O)Cc1ccc(OC2(C)CCN(Cc3ccc(-c4ccccn4)cc3)C2)cc1 (stereo not drawn)	-	?	-	?	?
COc1cc(/C=C/c2ccccc2)cc(OC)c1	-	-	-	-	-
CCCCCCCCCCCC(=O)NC(C(=O)OCC)C(O)c1cccc([N+](=O)[O-])c1 (stereo not drawn)	?	?	-79.4	23.1µM	16.4µM
O=C(O)/C=C/C(=O)Nc1ccccc1C(=O)OCC(=O)c1ccc2c(c1)OCCO2	-	-	-75	-	-
Cc1cc(/C=N/N2CCN(C)CC2)c(C)n1-c1ccc(Cl)cc1	-	?	-	-	?
COCCOC(=O)c1c(C)oc2ccc(NS(=O)(=O)c3ccc(F)cc3)cc12	-	-	-	-	?
O=C(COn1nnc2ccc(S(=O)(=O)N3CCOCC3)cc21)Nc1c(F)c(F)c(F)c(F)c1F	-	-	-	?	-
O=C(Nc1cccnc1)c1cccc(S(=O)(=O)N2CCc3ccccc32)c1	-	-	-	?	26µM
O=C(CNC1CCCCC1)NN=C(c1ccccc1)c1ccccc1	-	-	-63.8	?	?
Cc1ccc(OCCNC(=O)C(C)SCC(=O)Nc2ccc(F)cc2)cc1 (stereo not drawn)	-	-	-	-	-
COc1cccc(/C=C2\SC(=S)N(CC3CCCO3)C2=O)c1 (stereo not drawn)	-	-	-70.7	-	-
Cc1ccc(-c2nn(-c3cccc(F)c3)cc2CN(Cc2nccn2C)C(C)C)o1	?	-	-96	?	?
Cc1nn(C(C)C(=O)NCc2ccco2)c(C)c1[N+](=O)[O-] (stereo not drawn)	-	-	-	-	-
Cc1oc2c(c1C(=O)Nc1ccc(Cl)cc1F)C1=NCCN1C=N2	.	.	.	16µM	-
COc1ccc(Nc2nc(N3CCCCC3)nc3ccccc23)c(OC)c1	?	?	-62.4	?	?
Nc1c(C(=O)NCc2ccc3c(c2)OCO3)nnn1-c1ccc(OC(F)(F)F)cc1	-	-	?	?	-
CCOc1cc2[nH]c(=S)n(CCC(=O)NC3CCCCC3)c(=O)c2cc1OCC	-	-	-	-	?
CCC1CCc2sc(C(=O)NCC(c3ccc(OC)cc3)N3CCCC3)cc2C1 (stereo not drawn)	?	?	?	23.1µM	?
CCc1ccc(N2CC(C(=O)N3CCN(S(=O)(=O)c4cccc(F)c4)CC3)CC2=O)cc1 (stereo not drawn)	-	-	-	?	?
SMILES	HT1080 IDH1KD tx	HT1080-NT tox	IL-1B inflam inh	DT40 TDP1 no CPT	DT40 TDP1 CPT
COc1ccccc1-c1cc(C(F)(F)F)nc(S(C)(=O)=O)n1	18µM	?	-109	5.8µM	3.7µM
OC1c2cc(Cl)cc(Cl)c2N=C2CCCN21 (stereo not drawn)	-	-	-	-	-
COc1ccc(CCN2C(=NC(=O)C(C)C)SC3CS(=O)(=O)CC32)cc1OC (stereo not drawn)	-	-	-	-	-
Cc1oncc1C(=O)N1CCCC(CO)(Cc2ccc(F)cc2F)C1 (stereo not drawn)	-	-	-	-	-
CCOC(=O)c1cccc(NS(=O)(=O)c2ccc(-c3cnc(C4CC4)o3)cc2)c1	.	.	.	2.6µM	2.3µM
COc1ccc(S(=O)(=O)NCc2cccnc2)cc1OC	-	-	-	-	-
CCCCCCN1CCN(C2CN(Cc3cn(Cc4cccc(Cl)c4)nn3)S(=O)(=O)C2)CC1 (stereo not drawn)	-	?	?	?	18µM
CCOc1ccccc1N(CC(=O)NCc1ccco1)C(=O)CCC(=O)Nc1nccs1	-	-	-	-	-

Bioassay records from PubChem.
